# ChEMBL document CHEMBL4513146, “CO-ADD screening of Karazin Kharkiv National University (Ukraine) compounds”
# Potency and affinity values are given separately.
# Columns and labels:
# Klebsiella pneumoniae = conditions: Concentration 32 ug.mL-1;; ASSAY_TEST Inhibition of Bacterial Growth; detection method Absorption (OD600); MEDIA CAMHB; plate type 384well; NBS; CORNING #3640; time 18 hr
# Candida albicans = conditions: Concentration 32 ug.mL-1; ASSAY_TEST Inhibition of Fungal Growth; detection method Absorption (OD530)
# Cryptococcus neoformans = conditions: Concentration 32 ug.mL-1; ASSAY_TEST Inhibition of Fungal Growth; detection method Resazurin; Absorption (OD600-OD570); plate type 384well; NBS; CORNING #3640
Compound,Inhibition (Klebsiella pneumoniae),Inhibition (Candida albicans),Inhibition (Cryptococcus neoformans)
COc1cccc(CN(c2cc(F)cc(F)c2)S(=O)(=O)c2ccc3nnc(C)n3c2)c1,6.42%,1.34%,-5.08%
Cc1ccc(C)c(CN(c2ccc(F)c(F)c2)S(=O)(=O)c2cccn3cnnc23)c1,-0.76%,1.83%,-7.27%
Cc1ccc(-c2ccc3nn(CC(=O)Nc4ccccc4)c(=O)n3n2)cc1C,3.8%,-1.46%,-10.8%
COc1ccc(NC(=O)Cn2nc3cc(C)nc(Nc4cc(C)cc(C)c4)n3c2=O)cc1,10.21%,1.22%,-8.99%
C=Cc1ccc(CN(c2cccc(F)c2)S(=O)(=O)c2ccc3nnc(C)n3c2)cc1,2.09%,1.51%,-6.84%
CC(C)c1nnc2c(SCC(=O)Nc3ccc4c(c3)OCO4)nc3ccccc3n12,4.73%,-0.7%,-20.34%
O=C(Cn1nc2c(N3CCOCC3)nccn2c1=O)Nc1cccc(C(F)(F)F)c1,0.9%,5.11%,-4.42%
Cc1ccc(NC(=O)Cn2nc3c(Oc4cccc(C)c4C)nccn3c2=O)c(Br)c1,10.09%,-2.33%,-8.9%
Cc1ccccc1-c1noc(Cn2nc3ccc(-c4ccccc4)nn3c2=O)n1,4.12%,31.81%,-15.26%
COc1ccc(-c2cc3c4nnc(SCC(=O)NCc5ccc(C)cc5)n4ccn3n2)cc1,7.85%,1.56%,-10.46%
Cc1ccc(Cn2nc3c(=O)n(-c4cccc(Cl)c4C)ccn3c2=O)cc1,10.23%,6.45%,-17.53%
COc1ccc(CN(c2ccc(OC)cc2)S(=O)(=O)c2ccc3nnc(C)n3c2)cc1,9.27%,0.4%,-1.1%
CC(C)c1nnc2c(=O)n(CC(=O)Nc3ccc(Cl)cc3)c3ccccc3n12,16.79%,3.6%,-17.29%
CCCCn1c(=O)c2sccc2n2c(SCc3cccc(C(F)(F)F)c3)nnc12,-0.52%,0.84%,-14.78%
COc1ccc(N(Cc2cc(F)cc(F)c2)S(=O)(=O)c2ccc3nnc(C)n3c2)cc1,10.99%,0.79%,-7.83%
Cc1ccc(-c2ccc3nn(Cc4ccc(F)cc4Cl)c(=O)n3n2)cc1C,16.15%,-0.6%,-24.45%

Compound,Inhibition (Klebsiella pneumoniae),Inhibition (Candida albicans),Inhibition (Cryptococcus neoformans)
CCc1nnc2c(SCC(=O)Nc3ccc4c(c3)OCCO4)nc3ccccc3n12,7.64%,5.98%,-5.14%
O=C(Cn1nc2n(Cc3ccc(F)cc3)c(=O)c3ccccc3n2c1=O)Nc1ccc2c(c1)OCO2,8.5%,5.19%,-6.14%
CCCc1nnc2c(=O)n(CC(=O)Nc3ccc(NC(C)=O)cc3)c3ccccc3n12,9.56%,-0.49%,-26.74%
COc1ccc(NC(=O)Cn2nc3c4cc(-c5ccc(C)c(C)c5)nn4ccn3c2=O)c(OC)c1,-0.09%,3.53%,-22.33%
O=C(CSc1nnc2c(=O)n(-c3ccccc3)ccn12)Nc1ccccc1F,7.24%,-0.73%,-14.95%
O=C(Cn1nc2c(Oc3ccccc3)nccn2c1=O)Nc1ccc2c(c1)OCCO2,6.43%,0.75%,-7.17%
COc1cccc(-n2ccn3c(SCC(=O)Nc4ccc(F)cc4F)nnc3c2=O)c1,3.3%,4.17%,-12.76%
COC(=O)c1sccc1NC(=O)CSc1nc2ccccc2n2c(C)nnc12,6.24%,5.11%,-2.05%
Cc1ccc(CNC(=O)CSc2nnc3c4cc(-c5ccc(F)cc5)nn4ccn23)cc1,11.62%,2.7%,-29.65%
COc1ccccc1CNC(=O)Cn1nc2c(N3CCCCCC3)nccn2c1=O,8.05%,3.98%,-7.24%
COc1ccc(NC(=O)Cn2nc3c(Oc4ccccc4)nccn3c2=O)cc1OC,4.37%,1.92%,-7.08%
O=C(Cn1nc2nc(Nc3ccc(F)cc3)ccn2c1=O)N1CCOCC1,14.5%,2.63%,-13.19%
Cc1cc(C)c(NC(=O)Cn2nc3c(SC4CCCCC4)nccn3c2=O)c(C)c1,10.47%,13.47%,-24.78%
C=Cc1ccc(CN(c2ccc(F)c(F)c2)S(=O)(=O)c2cccn3cnnc23)cc1,8.42%,2.5%,-8.63%
COc1cccc(NC(=O)Cn2nc3c(=O)n(-c4ccc(Br)cc4)ccn3c2=O)c1,6.98%,1.08%,-6.3%
CCOc1ccc(-n2ccn3c(SCC(=O)Nc4ccc(Cl)cc4)nnc3c2=O)cc1,5.78%,3.69%,-6.67%
